This is one part of the list. Records with an inconclusive call do not appear. A number with no mark means an inactive call.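 How the source made its calls: active means every replicate shows growth inhibition above 50%; inconclusive means at least half but not all replicates above 50% inhibition; inactive means under half of replicates above 50% inhibition.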

This assay in a line: growth inhibition of V. harveyi BB721, confirmation, cytotoxicity control for AI-2 quorum sensing inhibitors, strain BB721, absorbance OD600 (AID 2728). The note with it: Vibrio harveyi BB721 growth, 9 h, at 7.5 µM, active compounds read high.
On to `COc1ccc(/C(N)=N/OC(=O)Cc2ccccc2)cc1`, for which the growth inhibition was -4.72%.

As to `O=C(COC(=O)C1CCCCC1)Nc1ccc([N+](=O)[O-])cc1`, the growth inhibition is -40.8%.

Consider `Cc1cc(CN(C)C(=O)c2cc(COc3ccc(C)c(C)c3)on2)n[nH]1`, for which the growth inhibition is 28.4%.

Take `COc1cccc(NC(=O)NCc2ccc(F)cc2)c1`: the growth inhibition was -16.1%.

With `Cc1cccc(CSc2ccc(-c3cccs3)nn2)c1`, the growth inhibition was -12.7%.

In the case of `O=C(c1cc(-c2cccc(O)c2)on1)N1CCc2ccccc2C1`, the growth inhibition was 2.13%.

As to `COC(=O)c1ccc(SCc2ccccc2)nc1`, the growth inhibition was -21%.

As to `Cc1ccccc1NC(=O)CCOc1ccccc1`, the growth inhibition is -7.16%.

Regarding `Cc1cc(C(=O)OCC(=O)Nc2ccc(F)c(F)c2)c(C)o1`, the growth inhibition is -6.2%.

Consider `Cc1ccc(NC(=O)C2CC2c2ccccc2)cc1` (stereo unspecified), for which the growth inhibition was 7.3%.

As to `O=C(/C=C/c1ccc2c(c1)OCCO2)c1ccc(O)cc1`, the growth inhibition is -21.7%.

Regarding `Cc1ccc(Oc2cnn(-c3ccccc3)c(=O)c2Br)cc1`, the growth inhibition is 4.98%.

In the case of `Cc1ccsc1C(=O)OCC(=O)c1cc2ccccc2o1`, the growth inhibition is 4.04%.

For the compound `O=C(Cn1cnc2ccccc2c1=O)Nc1cccc(S(=O)(=O)N2CCCCC2)c1`, the growth inhibition was 14%.

On to `CCOC(=O)c1nn(-c2cccc(C)c2)cc1C(=O)c1ccccc1`, for which the growth inhibition is -7.63%.

As to `O=C(/C=C/c1ccc2c(c1)OCO2)NCc1ccc(F)cc1`, the growth inhibition is 16.5%.

Consider `Cc1nn(CC(=O)Nc2ccc(F)cc2)c(=O)c2ccccc12`, for which the growth inhibition is 0.351%.

Take `O=C(CCC(=O)c1cccs1)Nc1nc2ccccc2s1`: the growth inhibition is -0.412%.

Consider `CC(=O)c1cccc(OCc2cc(C(=O)NC(C)Cc3cccnc3)no2)c1` (stereo unspecified), for which the growth inhibition is 8.38%.

Regarding `S=C(NCc1ccc(Cl)cc1)NC1CCCCC1`, the growth inhibition was 12.8%.

On to `CC(CNc1ccc([N+](=O)[O-])cc1)NC(=O)c1ccccc1Br` (stereo unspecified), for which the growth inhibition was -16.1%.

In the case of `COC(=O)C1CCN(C(=O)c2ccc3oc(Cc4ccc(Cl)cc4)nc3c2)CC1`, the growth inhibition was 19.1%.

Regarding `O=C(Nc1ccc(F)c(Cl)c1)C1CCN(S(=O)(=O)c2cccnc2)CC1`, the growth inhibition is 14.5%.

Consider `CN(Cc1cnccn1)C(=O)c1cc(COc2cccc(C(F)(F)F)c2)on1`, for which the growth inhibition was 18.2%.

Turning to `N/C(=N\OC(=O)CCc1ccccc1)c1cccnc1`, the growth inhibition is 0.547%.

As to `CC(C)(C)c1ccc(OC2=CS(=O)(=O)c3ccccc32)cc1`, the growth inhibition is 26.8%.

On to `Cc1ccc(Cc2nc(-c3cccc(C)c3)no2)cc1`, for which the growth inhibition is 19.7%.

`O=C(COc1ncnc2ccccc12)NC(=O)NCc1ccccc1`: the growth inhibition was 27.2%.

For `O=C1COc2ccc(S(=O)(=O)Nc3ccc(OC(F)(F)F)cc3)cc2N1`, the growth inhibition is 55%.

As for `Cc1ccc(NS(=O)(=O)c2ccc3c(c2)NC(=O)CO3)cc1`, the growth inhibition is 18.2%.

On to `CCOc1ccc(/C=N/NC(N)=S)cc1`, for which the growth inhibition is 18%.

The values are drawn from PubChem BioAssay AID2728 (Broad Institute, 2010).
